Experimental data: ChEMBL document CHEMBL3988442, “University of Dundee, Small-Polar-MMV Screening Library” (2021)
About 13,000 (27%) of roughly 48,000 compounds showed an effect of 50% or more. This is one part of the list.

System: Wolbachia pipientis
Assay: Anti-Wolbachia Cell-Based Screen
Format: functional
Design: scale not given: in the data most compounds retested in dose-response had high values
Conditions: 5 µM

Question: How did the “Percent Effect” value turn out when `CC(C)c1nnc2n1CCN(C(=O)c1ccc3c(c1)NC(=O)CO3)C2` was run?
Answer: 2.374%

Question: With `O=C(NCC(O)c1ccccc1Cl)c1cccc(-n2cnnn2)c1` (stereo not drawn) as the compound, how does the “Percent Effect” value read?
Answer: -6.148%

Question: Which “Percent Effect” value does the source give for `Cc1cnn(CC2CCCN2CC(=O)N(C)CCC#N)c1` (stereo not drawn) here?
Answer: -15.64%

Question: Which “Percent Effect” value does the source give for `Oc1ccc2oc3c(c2c1CN1CCOCC1)CCCC3` here?
Answer: 6.402%

Question: Which “Percent Effect” value does the source give for `Cc1nn(CC(=O)n2cccn2)c(C)c1I` here?
Answer: 112.6%

Question: How did the “Percent Effect” value turn out when `CC(CCSc1ccccc1)N1CCN(C(=O)c2ccccc2O)CC1` (stereo not drawn) was run?
Answer: 4.975%

Question: For `CC(=O)Nc1nc2c(s1)C(C)(C)Nc1ccccc1S2`, which “Percent Effect” value is on record?
Answer: 66.2%

Question: How did the “Percent Effect” value turn out when `CN(C)C1CCN(C(=O)c2cccc(S(=O)(=O)NCC3(C)COC3)c2)C1` (stereo not drawn) was run?
Answer: 24.95%

Question: With `COCCN1CCC(CN(C)c2nc3c(s2)c(C)nn3C)C1` (stereo not drawn) as the compound, how does the “Percent Effect” value read?
Answer: -0.8373%

Question: With `CN(C)C(=O)C1CN(Cc2ccsc2)CCN(S(C)(=O)=O)C1` (stereo not drawn) as the compound, how does the “Percent Effect” value read?
Answer: 92.25%

Question: For `CN1CCOC(CNCc2nc(-c3ccco3)no2)C1` (stereo not drawn), which “Percent Effect” value is on record?
Answer: -7.293%

Question: `COCCN1CCCC(O)(CN2CCN(c3cc(C)ccn3)CC2)C1=O` (stereo not drawn) was tested. Which “Percent Effect” value did it give?
Answer: -13.95%

Question: Which “Percent Effect” value does the source give for `CCn1c(CNC(=O)Nc2nc(C)c(C)o2)nc2ccccc21` here?
Answer: 89.34%

Question: Which “Percent Effect” value does the source give for `COC(=O)c1cccn1C1CCN(Cc2nc3ccccc3o2)CC1` here?
Answer: 118.1%

Question: With `Cc1nccn1CC1CCCN1S(=O)(=O)Cc1ccon1` (stereo not drawn) as the compound, how does the “Percent Effect” value read?
Answer: 0.377%

Question: Which “Percent Effect” value does the source give for `Cc1cc(N(C)CCCn2cccn2)nc(-c2cccnc2)n1` here?
Answer: 95.65%

Question: How did the “Percent Effect” value turn out when `Cc1cc(-c2cccc(C(=O)O)c2)nc(C2CCN(C(C)C)CC2)n1` was run?
Answer: 102.4%

Question: For `CNC(=O)N1CCC2(CC1)CNc1ccc(F)cc12.Cl`, which “Percent Effect” value is on record?
Answer: 2.564%

Question: How did the “Percent Effect” value turn out when `CN(CCc1cn[nH]c1)Cc1nc(Cc2cccc(C(F)(F)F)c2)no1` was run?
Answer: -3.312%

Question: How did the “Percent Effect” value turn out when `CC1(C(=O)N2CCOCC2)CN(CC2CCOCC2)CCO1` (stereo not drawn) was run?
Answer: 129.5%

Question: `CC(C)Cc1ncc2c(n1)CN(C(=O)c1ccc(CN3CCCC3)o1)C2` was tested. Which “Percent Effect” value did it give?
Answer: 8.376%

Question: Which “Percent Effect” value does the source give for `Cn1cc(NC(=O)c2ccccn2)cc(Br)c1=O` here?
Answer: 3.766%

Question: How did the “Percent Effect” value turn out when `Cc1nc(C2CCCN2C(=O)CNS(C)(=O)=O)no1` (stereo not drawn) was run?
Answer: -1.869%

Question: With `CN(C)CCN1C(=O)CCC12CCCN(C(=O)c1ccncc1F)C2.O=C(O)C(F)(F)F` (stereo not drawn) as the compound, how does the “Percent Effect” value read?
Answer: 122.1%

Question: With `CN(CCc1ccccn1)c1cnn(C)c(=O)c1Br` as the compound, how does the “Percent Effect” value read?
Answer: 101.4%

Question: With `Cc1nnc2n1CCN(C(=O)CN1C(=O)C(C)Oc3ccccc31)C2` (stereo not drawn) as the compound, how does the “Percent Effect” value read?
Answer: 3.234%

Question: For `CCc1ccc(C2COCCN2C(=O)Nc2cc(C)on2)o1` (stereo not drawn), which “Percent Effect” value is on record?
Answer: -5.597%

Question: For `CCC(CC)c1cc(C(=O)N2CCCC(n3cncn3)C2)on1` (stereo not drawn), which “Percent Effect” value is on record?
Answer: -3.018%

Question: `CC(Nc1nc2c(cnn2C)c(=O)[nH]1)c1ccc2c(c1)CCCC2` (stereo not drawn) was tested. Which “Percent Effect” value did it give?
Answer: 4.227%

Question: With `O=C(CCCc1cn[nH]c1)N1C[C@H](CO)C[C@H](CN2CCCC2)C1` as the compound, how does the “Percent Effect” value read?
Answer: 5.812%

Question: With `Cc1ccc(NC2CCN(C(=O)c3cccc(F)c3F)CC2)nn1` as the compound, how does the “Percent Effect” value read?
Answer: -1.212%

Question: Which “Percent Effect” value does the source give for `Cc1oc(-c2ccoc2)nc1CN1CCCCC1CCc1ccccc1` (stereo not drawn) here?
Answer: -13.12%

Question: `CN(Cc1ccccc1CN1CCCC1)C(=O)c1c[nH]c(=O)[nH]1` was tested. Which “Percent Effect” value did it give?
Answer: 14.99%

Question: How did the “Percent Effect” value turn out when `CCOCC(=O)Nc1cc(-n2nnnc2C2CC2)ccc1F` was run?
Answer: -4.453%

Question: Which “Percent Effect” value does the source give for `CSC(C)CC(=O)N1CCC(n2ccnn2)CC1` (stereo not drawn) here?
Answer: 6.562%

Question: With `CNc1oc(-c2ccc(OC)c(S(=O)(=O)N3CCCCC3)c2)nc1C#N` as the compound, how does the “Percent Effect” value read?
Answer: -6.371%

Question: With `O=C(CCN1C(=O)CCC1=O)Nc1cnn(-c2ccccc2Cl)c1` as the compound, how does the “Percent Effect” value read?
Answer: -6.016%

Question: `O=C(O)C(F)(F)F.c1csc(CN2CCCn3nnc(COCC4CC4)c3C2)n1` was tested. Which “Percent Effect” value did it give?
Answer: 3.459%

Question: With `CC(=O)Nc1nc(C(=O)N2CCCC2Cn2cccn2)cs1` (stereo not drawn) as the compound, how does the “Percent Effect” value read?
Answer: 136.5%

Question: `COc1ncc(NS(=O)(=O)c2ccc(OC)c(C)c2)c(OC)n1` was tested. Which “Percent Effect” value did it give?
Answer: -43.62%

Question: For `COc1ncccc1CNCc1c(C)nn(C)c1N(C)C`, which “Percent Effect” value is on record?
Answer: 96.94%

Question: `CC(C)CN1CCC2(CC1)CC(NS(C)(=O)=O)c1ccccc1O2.O=C(O)C(F)(F)F` (stereo not drawn) was tested. Which “Percent Effect” value did it give?
Answer: 99.03%

Question: For `CC(C(=O)N1CCOCC1)S(=O)(=O)Cc1nc(C(C)(C)C)no1` (stereo not drawn), which “Percent Effect” value is on record?
Answer: -2.634%

Question: How did the “Percent Effect” value turn out when `Cc1cc(F)ccc1OC1(C(=O)O)CCN(Cc2nccn2C)CC1` was run?
Answer: -12.18%

Question: With `COCCC(C)NCc1ccccc1-n1ccnc1` (stereo not drawn) as the compound, how does the “Percent Effect” value read?
Answer: -12.2%

Question: With `O=C(c1cncc(N2CC[C@@]3(O)CCNC[C@H]3C2)n1)N1CCCC1` as the compound, how does the “Percent Effect” value read?
Answer: -7.566%

Question: For `CN(Cc1ccco1)C(=O)NCC(c1cccs1)N(C)C` (stereo not drawn), which “Percent Effect” value is on record?
Answer: 1.793%

Question: How did the “Percent Effect” value turn out when `COc1ccc(C2CC(=O)NCc3nc(N(C)C)sc32)c(O)c1` (stereo not drawn) was run?
Answer: -25.68%

Question: `COc1c(C)cnc(CN2CCC(N(C)C(=O)C(C)OC)CC2)c1C` (stereo not drawn) was tested. Which “Percent Effect” value did it give?
Answer: 99.72%

Question: With `COc1cccc(S(=O)(=O)CCN2CCCC2c2ccc[nH]2)c1` (stereo not drawn) as the compound, how does the “Percent Effect” value read?
Answer: -2.252%

Question: How did the “Percent Effect” value turn out when `CC(=O)N(c1ccc(C)cc1)c1nc(CN2CCCCC2C)cs1` (stereo not drawn) was run?
Answer: 5.84%

Question: `Cc1cc(C)cc(OCCNC(=O)C(C)Sc2nncn2C)c1` (stereo not drawn) was tested. Which “Percent Effect” value did it give?
Answer: -3.054%

Question: With `COc1cc(CC(O)CC#N)c(OC)c2c1OCO2` (stereo not drawn) as the compound, how does the “Percent Effect” value read?
Answer: -11.73%

Question: For `CCCc1n[nH]c(C2CN(C(=O)c3cc(C4CC4)on3)CCO2)n1` (stereo not drawn), which “Percent Effect” value is on record?
Answer: 114.4%

Question: Which “Percent Effect” value does the source give for `CC(C)OCc1nn(C)c2c1CCN(Cc1ccco1)C2.O=C(O)C(F)(F)F` here?
Answer: -9.352%

Question: Which “Percent Effect” value does the source give for `Cc1ccc(NC(=O)N2CCN(Cc3noc(C4CC4)n3)CC2)cc1` here?
Answer: 4.61%

Question: `Cc1cccc(S(=O)(=O)N2C[C@H]3C[C@H](C(=O)NCC4CC4)[C@@H](C2)O3)c1` was tested. Which “Percent Effect” value did it give?
Answer: -9.673%

Question: Which “Percent Effect” value does the source give for `Cc1cc(F)ccc1N1CCCC(NS(=O)(=O)CCCF)C1=O` (stereo not drawn) here?
Answer: -6.348%
